Results taken from PubChem BioAssay (EPA / NIEHS).
Active and inactive are the calls of the source. Rule for the calls: active = hit-call score of the fitted dose curve at least 0.9, where 1 is the maximum; inactive = score below 0.9.

Legend:
[1] = ATG_GLI_CIS: Attagene CIS-FACTORIAL HepG2 Assay for human Zinc Finger Protein GLI1 (AID 2282945); conditions: HepG2, Attagene cis-factorial reporter mRNA, GLI element; actives raise or lower the signal
Method in brief: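 Transiently transfected HepG2 cells report endogenous transcription factor activity via cis-element-driven reporter units. After 24 h compound exposure, reporter mRNA was measured by RT-PCR with capillary electrophoresis; bidirectional fitting against DMSO baseline.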

[2] = ATG_GRE_CIS: Attagene CIS-FACTORIAL HepG2 Assay for human Glucocorticoid Response Elements (GRE) (AID 2282947); conditions: HepG2 GRE cis-reporter, Attagene multiplex mRNA; actives raise or lower the signal
Method in brief: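 Read-out: fluorescent reporter-transcript fragments separated by capillary electrophoresis after RT-PCR. Transiently transfected HepG2 cells carrying cis-element-driven reporter units were dosed for 24 h; gain or loss of signal fitted against DMSO control.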

[3] = ATG_ISRE_CIS: Attagene CIS-FACTORIAL HepG2 Assay for human Interferon Regulatory Factor 1 (IRF1) binding to an Interferon-Stimulated Response Element (ISRE) (AID 2282948); conditions: HepG2 ISRE cis-reporter (Attagene), mRNA transcription readout; actives raise or lower the signal
Method in brief: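 Uses HepG2 liver cells transfected with cis-regulated reporters and measures mRNA 24 h post-dosing through RT-PCR, primer-extension labelling and capillary electrophoresis, with DMSO as negative control.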

[4] = ATG_M_32_CIS: Attagene CIS-FACTORIAL HepG2 Assay for M32 Transcription Factor (Internal Marker) (AID 2282949); conditions: HepG2 Attagene cis-factorial M32 reporter, mRNA; actives raise or lower the signal;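 note: background control marker of the multiplexed CIS panel rather than a real target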
Method in brief: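 Transient MRTU transfection of HepG2; 24 h compound treatment; TriZol RNA, oligo(dT) RT, reporter PCR, 6-FAM primer extension, HpaI cut, CE. Gain/loss of signal vs DMSO.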

[5] = ATG_M_06_CIS: Attagene CIS-FACTORIAL HepG2 Assay for M06 Transcription Factor (Internal Marker) (AID 2282950); conditions: HepG2 Attagene CIS-FACTORIAL M06 internal marker reporter; actives raise or lower the signal
Method in brief: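 Steps: transfect HepG2 with multiplexed cis-element reporter constructs; dose chemical 24 h; extract RNA with DNase treatment; reverse-transcribe, PCR-amplify, 6-FAM label, HpaI digest; separate fragments by capillary electrophoresis. Activity fitted both directions versus DMSO.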

[6] = biological target: Hepatocyte nuclear factor 6 (Homo sapiens) (UniProt Q9UBC0); assay: ATG_HNF6_CIS: Attagene CIS-FACTORIAL HepG2 Assay for human Hepatocyte Nuclear Factor 6 (HNF6) (AID 2282952); conditions: HepG2 Attagene cis-factorial HNF6 reporter transcription; actives raise or lower the signal
Sequence of Hepatocyte nuclear factor 6 (Homo sapiens) (Q9UBC0 whole entry, looked up): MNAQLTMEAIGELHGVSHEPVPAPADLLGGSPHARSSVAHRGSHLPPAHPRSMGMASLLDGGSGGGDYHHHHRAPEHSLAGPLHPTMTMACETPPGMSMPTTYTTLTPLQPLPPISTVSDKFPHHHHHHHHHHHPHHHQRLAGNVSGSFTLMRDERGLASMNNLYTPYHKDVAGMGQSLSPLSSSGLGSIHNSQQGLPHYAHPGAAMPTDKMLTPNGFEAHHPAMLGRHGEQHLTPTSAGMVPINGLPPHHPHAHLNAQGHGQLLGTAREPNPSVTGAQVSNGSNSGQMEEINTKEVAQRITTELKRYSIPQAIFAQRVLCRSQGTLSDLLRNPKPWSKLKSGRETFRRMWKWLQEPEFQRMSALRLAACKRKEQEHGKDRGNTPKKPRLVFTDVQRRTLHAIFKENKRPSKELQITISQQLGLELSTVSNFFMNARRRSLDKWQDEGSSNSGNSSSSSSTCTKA
Method in brief: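 Activity values derive from bidirectional fitting against DMSO of reporter mRNA levels, measured by capillary electrophoresis of labelled RT-PCR products from HepG2 cells exposed 24 h.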

[7] = biological target: Heat shock factor protein 1 (Homo sapiens) (UniProt Q00613); assay: ATG_HSE_CIS: Attagene CIS-FACTORIAL HepG2 Assay for human Heat Shock Transcription Factor 1 (HSE) (AID 2282953); conditions: HepG2 HSE cis-reporter, Attagene RNA transcription; actives raise or lower the signal
Sequence of Heat shock factor protein 1 (Homo sapiens) (Q00613 whole entry, looked up, the tested form may be a part): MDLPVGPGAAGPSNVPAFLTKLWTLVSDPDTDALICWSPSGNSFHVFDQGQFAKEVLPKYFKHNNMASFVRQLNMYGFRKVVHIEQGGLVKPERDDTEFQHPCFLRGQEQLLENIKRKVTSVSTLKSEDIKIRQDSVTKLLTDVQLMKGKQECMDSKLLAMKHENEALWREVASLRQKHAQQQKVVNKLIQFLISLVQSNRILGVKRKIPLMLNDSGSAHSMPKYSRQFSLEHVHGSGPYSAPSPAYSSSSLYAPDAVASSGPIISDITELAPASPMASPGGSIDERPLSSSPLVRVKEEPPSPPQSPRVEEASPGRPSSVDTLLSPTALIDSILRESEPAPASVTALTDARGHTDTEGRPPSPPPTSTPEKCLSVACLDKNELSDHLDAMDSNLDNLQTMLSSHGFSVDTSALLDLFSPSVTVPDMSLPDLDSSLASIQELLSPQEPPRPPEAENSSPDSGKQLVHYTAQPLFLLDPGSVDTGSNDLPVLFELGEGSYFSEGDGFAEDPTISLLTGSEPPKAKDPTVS
Method in brief: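 Cells were transfected with cis-element-driven reporter constructs, dosed for 24 h, then total RNA was reverse-transcribed and reporter cDNA amplified, FAM-labelled and digested with HpaI. Fragments were resolved by capillary electrophoresis; gain or loss was fitted against DMSO.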

[8] = ATG_MRE_CIS: Attagene CIS-FACTORIAL HepG2 Assay for human Metal Responsive Element (MRE) (AID 2282954); conditions: HepG2 MRE cis-reporter transcription, Attagene multiplex; actives raise or lower the signal
Method in brief: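 RT-PCR/capillary electrophoresis readout of reporter mRNA, 24 h post-dosing, in HepG2 cells transfected with multiplexed cis-regulated reporter constructs. Gain or loss of signal fitted bidirectionally against DMSO baseline.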

[9] = ATG_PBREM_CIS: Attagene CIS-FACTORIAL HepG2 Assay for human Phenobarbital-responsive Enhancer Module (PBREM) (AID 2282955); conditions: HepG2 PBREM cis-reporter, Attagene multiplexed transcription; actives raise or lower the signal
Method in brief: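 Endogenous transcription factors in human liver HepG2 cells drive a PBREM cis-element reporter, whose transcript level after 24 h treatment is quantified by RT-PCR with capillary electrophoresis; activity fitted in both directions against DMSO.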

[10] = biological target: Paired box protein Pax-6 (Homo sapiens) (UniProt P26367); assay: ATG_Pax6_CIS: Attagene CIS-FACTORIAL HepG2 Assay for human Paired Box 6 (PAX6) (AID 2282956); conditions: HepG2 CIS-FACTORIAL PAX6 reporter transcription, RNA readout; actives raise or lower the signal
Sequence of Paired box protein Pax-6 (Homo sapiens) (P26367 whole entry, looked up): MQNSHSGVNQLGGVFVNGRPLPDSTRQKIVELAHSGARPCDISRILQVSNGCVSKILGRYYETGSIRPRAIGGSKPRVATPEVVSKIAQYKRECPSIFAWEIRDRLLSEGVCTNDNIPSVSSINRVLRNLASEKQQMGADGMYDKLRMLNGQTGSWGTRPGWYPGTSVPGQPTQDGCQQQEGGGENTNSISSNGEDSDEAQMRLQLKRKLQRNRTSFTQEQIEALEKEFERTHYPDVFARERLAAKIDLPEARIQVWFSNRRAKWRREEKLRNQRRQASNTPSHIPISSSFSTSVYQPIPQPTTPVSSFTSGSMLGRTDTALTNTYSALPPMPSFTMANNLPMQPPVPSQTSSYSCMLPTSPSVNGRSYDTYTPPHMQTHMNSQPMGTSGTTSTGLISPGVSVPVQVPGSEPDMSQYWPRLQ
Method in brief: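 DMSO-referenced bidirectional fits of reporter mRNA fluorescence; HepG2 with transient cis-promoter MRTUs, 24 h post-dose, RT-PCR plus capillary electrophoresis detection.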

[11] = ATG_PXRE_CIS: Attagene CIS-FACTORIAL HepG2 Assay for human Pregnane X Receptor Element (PXRE) (AID 2282957); conditions: HepG2 Attagene CIS-FACTORIAL PXRE reporter, mRNA; actives raise or lower the signal
Method in brief: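 Fluorescent capillary electrophoresis of amplified reporter cDNA gave the signal, collected 24 h after dosing HepG2 cells that held transfected cis-element reporter constructs.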

[12] = ATG_PPRE_CIS: Attagene CIS-FACTORIAL HepG2 Assay for human Peroxisome Proliferator-activated Response Element (PPRE) (AID 2282958); conditions: HepG2 PPRE cis-element reporter, Attagene transcription factor profiling; actives raise or lower the signal
Method in brief: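 HepG2, transient MRTU transfection (cis promoter elements, endogenous TFs). 24 h dosing. RNA → oligo(dT) RT → PCR → 6-FAM primer extension → HpaI digest → CE. Bidirectional fit vs DMSO.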

[13] = ATG_RORE_CIS: Attagene CIS-FACTORIAL HepG2 Assay for human RAR-related Orphan Receptor Element (RORE) (AID 2282959); conditions: HepG2 Attagene cis-factorial RORE reporter, mRNA; actives raise or lower the signal
Method in brief: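 Transient MRTU transfection of human HepG2 liver cells (FuGene 6); 24 h compound exposure; TriZol RNA, oligo(dT) RT, PCR, FAM labeling, HpaI cut, CE fragment analysis. DMSO = negative control/baseline.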

[14] = ATG_Sox_CIS: Attagene CIS-FACTORIAL HepG2 Assay for human SRY-box transcription factor (SOX) (AID 2282960); conditions: HepG2 Attagene cis-factorial SOX reporter, mRNA; actives raise or lower the signal
Method in brief: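 Endogenous factor activity in human liver HepG2 cells carrying transfected cis-regulated reporter units. RNA taken 24 h post-dose, reverse-transcribed, PCR-amplified and sized by capillary electrophoresis. Gain or loss of signal fitted relative to DMSO.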

[15] = biological target: Transcription factor Sp1 (Homo sapiens) (UniProt P08047); assay: ATG_Sp1_CIS: Attagene CIS-FACTORIAL HepG2 Assay for human Specificity Protein 1 (Sp1) (AID 2282961); conditions: HepG2 Sp1 cis-reporter transcription, actives raise or lower the signal
Sequence of Transcription factor Sp1 (Homo sapiens) (P08047 whole entry, looked up): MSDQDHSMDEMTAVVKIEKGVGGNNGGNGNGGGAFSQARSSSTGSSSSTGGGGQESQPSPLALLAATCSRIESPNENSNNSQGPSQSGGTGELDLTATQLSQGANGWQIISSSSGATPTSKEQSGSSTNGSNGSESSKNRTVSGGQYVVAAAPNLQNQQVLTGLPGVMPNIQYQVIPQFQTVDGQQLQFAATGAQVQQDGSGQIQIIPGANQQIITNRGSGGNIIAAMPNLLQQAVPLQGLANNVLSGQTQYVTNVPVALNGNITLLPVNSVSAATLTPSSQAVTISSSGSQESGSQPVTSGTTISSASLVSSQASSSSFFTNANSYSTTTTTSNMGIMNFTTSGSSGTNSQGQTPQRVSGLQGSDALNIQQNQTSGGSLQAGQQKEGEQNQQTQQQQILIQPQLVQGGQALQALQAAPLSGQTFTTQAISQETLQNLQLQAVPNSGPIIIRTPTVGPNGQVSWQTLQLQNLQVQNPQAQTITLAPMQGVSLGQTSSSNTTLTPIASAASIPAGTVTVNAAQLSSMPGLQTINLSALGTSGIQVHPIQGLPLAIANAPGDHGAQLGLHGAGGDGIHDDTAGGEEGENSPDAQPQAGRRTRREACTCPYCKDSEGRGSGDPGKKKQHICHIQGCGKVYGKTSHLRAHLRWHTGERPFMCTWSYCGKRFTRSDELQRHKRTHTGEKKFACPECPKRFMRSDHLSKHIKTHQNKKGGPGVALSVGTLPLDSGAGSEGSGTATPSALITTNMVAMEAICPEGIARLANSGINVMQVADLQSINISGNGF
Method in brief: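 Transient MRTU-transfected HepG2, 24 h compound exposure. Total RNA → oligo(dT) RT → PCR of reporter → 6-FAM primer extension → HpaI digest → CE. Endpoint fitted both directions vs DMSO.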

[16] = ATG_SREBP_CIS: Attagene CIS-FACTORIAL HepG2 Assay for human Sterol Regulatory Element Binding (SREBP) (AID 2282962); conditions: HepG2 Attagene cis-factorial SREBP reporter, mRNA; actives raise or lower the signal
Method in brief: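 In this cis-format assay, HepG2 liver cells express reporters controlled by promoter elements responsive to native transcription factors. Exposure lasts 24 h; reporter mRNA fluorescence from capillary electrophoresis gives the signal, fitted bidirectionally against DMSO.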

[17] = biological target: Signal transducer and activator of transcription 3 (Homo sapiens) (UniProt P40763); assay: ATG_STAT3_CIS: Attagene CIS-FACTORIAL HepG2 Assay for human Signal Transducer and Activator of Transcription 3 (STAT3) (AID 2282963); conditions: HepG2, Attagene cis-factorial STAT3 reporter transcription; actives raise or lower the signal
Sequence of Signal transducer and activator of transcription 3 (Homo sapiens) (P40763 whole entry, looked up, the tested form may be a part): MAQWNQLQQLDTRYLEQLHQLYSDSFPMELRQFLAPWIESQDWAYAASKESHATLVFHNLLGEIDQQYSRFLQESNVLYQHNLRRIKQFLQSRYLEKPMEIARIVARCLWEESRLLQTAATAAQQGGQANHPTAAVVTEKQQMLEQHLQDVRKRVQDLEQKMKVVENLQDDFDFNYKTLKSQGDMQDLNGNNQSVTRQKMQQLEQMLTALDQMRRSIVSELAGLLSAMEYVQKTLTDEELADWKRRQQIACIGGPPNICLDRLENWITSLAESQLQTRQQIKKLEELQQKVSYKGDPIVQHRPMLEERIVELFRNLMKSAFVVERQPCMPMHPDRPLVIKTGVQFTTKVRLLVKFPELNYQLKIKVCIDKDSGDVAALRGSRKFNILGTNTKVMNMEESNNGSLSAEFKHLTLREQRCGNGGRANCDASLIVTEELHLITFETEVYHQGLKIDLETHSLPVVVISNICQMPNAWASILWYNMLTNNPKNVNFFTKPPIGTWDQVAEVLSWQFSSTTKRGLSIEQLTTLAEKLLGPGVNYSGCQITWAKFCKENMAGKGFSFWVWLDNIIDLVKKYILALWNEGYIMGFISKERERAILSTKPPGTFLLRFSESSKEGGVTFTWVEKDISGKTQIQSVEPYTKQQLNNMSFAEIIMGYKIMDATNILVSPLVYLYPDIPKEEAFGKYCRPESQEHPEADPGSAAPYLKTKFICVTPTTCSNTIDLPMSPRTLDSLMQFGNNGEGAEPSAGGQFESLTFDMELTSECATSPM
Method in brief: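 Readout: fluorescent reporter mRNA fragments resolved by capillary electrophoresis. Setup: HepG2 transfected with MRTUs reporting endogenous transcription-factor activity, dosed 24 h. Gain or loss of signal fitted bidirectionally against DMSO control.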

[18] = ATG_TA_CIS: Attagene CIS-FACTORIAL HepG2 Assay for human TA Basal Promoter (AID 2282964); conditions: HepG2 Attagene CIS-factorial TA basal promoter reporter; actives raise or lower the signal
Method in brief: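 Steps: transfect HepG2 with MRTUs; dose 24 h; isolate RNA, DNase-treat, reverse-transcribe; PCR and FAM-label reporter cDNA; digest with HpaI 2h at 37 C; run capillary electrophoresis. Activity fitted both directions against DMSO.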

[19] = biological target: Hypoxia-inducible factor 1-alpha (Homo sapiens) (UniProt Q16665); assay: ATG_HIF1a_CIS: Attagene CIS-FACTORIAL HepG2 Assay for human Hypoxia Inducible Factor 1 (HIF1A) (AID 2282951); conditions: HepG2 Attagene cis-factorial HIF1a reporter transcription; actives raise or lower the signal
Sequence of Hypoxia-inducible factor 1-alpha (Homo sapiens) (Q16665 whole entry, looked up, the tested form may be a part): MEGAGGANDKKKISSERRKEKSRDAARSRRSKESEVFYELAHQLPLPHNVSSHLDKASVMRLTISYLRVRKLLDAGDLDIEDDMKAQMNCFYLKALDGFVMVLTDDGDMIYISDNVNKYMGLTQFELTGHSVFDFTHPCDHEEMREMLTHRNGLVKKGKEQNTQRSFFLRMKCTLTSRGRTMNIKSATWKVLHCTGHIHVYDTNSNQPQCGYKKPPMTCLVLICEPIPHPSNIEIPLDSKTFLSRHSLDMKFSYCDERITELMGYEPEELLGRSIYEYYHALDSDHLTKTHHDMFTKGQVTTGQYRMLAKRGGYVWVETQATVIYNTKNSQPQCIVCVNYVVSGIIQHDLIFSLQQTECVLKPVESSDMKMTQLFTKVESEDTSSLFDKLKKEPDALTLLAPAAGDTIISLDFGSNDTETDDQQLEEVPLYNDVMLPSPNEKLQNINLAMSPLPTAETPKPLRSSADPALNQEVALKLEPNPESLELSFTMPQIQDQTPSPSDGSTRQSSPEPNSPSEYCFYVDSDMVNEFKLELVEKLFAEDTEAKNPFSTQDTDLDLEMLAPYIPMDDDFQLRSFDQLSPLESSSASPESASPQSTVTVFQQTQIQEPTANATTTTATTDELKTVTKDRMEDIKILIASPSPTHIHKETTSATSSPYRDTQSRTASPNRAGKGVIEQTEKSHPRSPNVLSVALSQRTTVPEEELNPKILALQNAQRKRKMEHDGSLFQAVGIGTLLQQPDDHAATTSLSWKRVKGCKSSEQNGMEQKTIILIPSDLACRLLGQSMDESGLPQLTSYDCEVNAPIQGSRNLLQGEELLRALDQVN
Method in brief: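 Transient MRTU transfection of human HepG2 liver cells, 24 h compound treatment, then total RNA isolation, oligo(dT) reverse transcription, PCR amplification, fluorescent labelling and capillary electrophoresis of reporter fragments. Gain or loss relative to DMSO.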

Measured: AC50

CC(C)Cc1ccc(C(C)C(=O)O)cc1 (centres undefined)
active: [12] 34.4 µM
not listed: [19]
inactive: all other assays above

CCCCC1CCCCC(=O)O1 (centres undefined)
active: [12] 44.3 µM
not listed: [7] | [16]
inactive: all other assays above

C/C=C(\C)C(=O)OC/C=C(\C)CCC=C(C)C
active: [12] 39.6 µM | [16] 61.3 µM
not listed: [7] | [9]
inactive: all other assays above

CCCCCC(=O)O[C@]1(C(C)=O)CC[C@H]2[C@@H]3CCC4=CC(=O)CC[C@]4(C)[C@H]3CC[C@@]21C
active: [1] 57.7 µM | [2] 55.1 µM | [3] 16.3 µM | [7] 32 µM | [8] 13 µM | [10] 22.8 µM | [11] 0.239 µM | [14] 59.6 µM | [16] 33.2 µM | [17] 33.2 µM | [18] 60 µM
inactive: [4] | [5] | [6] | [9] | [12] | [13] | [15]

CC(O)CN (centres undefined)
not listed: [7] | [9] | [12] | [13]
inactive: all other assays above

Nc1ccc(O)c(N)c1
not listed: [7] | [12] | [13] | [17]
inactive: all other assays above

NC(=O)c1cnccn1
not listed: [19]
inactive: all other assays above

CC(C)COC(=O)c1ccccc1
not listed: [7] | [12] | [14]
inactive: all other assays above
